# Test results from PubChem BioAssay (NCI).
# This is part of a sample that, as a whole, favours compounds with a hit. Of some 83,000 tested, about 20% had one in any assay.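 Cell lines were cultured in 96-well plates, exposed to a single compound concentration, and assessed for percent growth 48 hours later.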 Values without a mark were called inactive. Calls of active or inactive are those of the source. The calls were made as follows: active = growth percent below 10; inactive = the rest.
# Key:
# Test in all cases: NCI-60 one-dose screen, 48 h (100 = growth as untreated, 0 = no growth, -100 = all killed)
# Conditions in all cases: 10 µM unless noted
# NCI-H23 lung = test system: NCI-H23 lung
# NCI-H226 lung = test system: NCI-H226 lung
# NCI-H322M lung = test system: NCI-H322M lung
# HOP-62 NSCLC = test system: HOP-62 NSCLC
# NCI-H460 lung = test system: NCI-H460 lung
# HOP-92 NSCLC = test system: HOP-92 NSCLC
# NCI-H522 lung = test system: NCI-H522 lung
# A549/ATCC NSCLC = test system: A549/ATCC NSCLC
# 786-0 renal = test system: 786-0 renal
# COLO 205 colon = test system: COLO 205 colon
SMILES,growth (NCI-H23 lung),growth (NCI-H226 lung),growth (NCI-H322M lung),growth (HOP-62 NSCLC),growth (NCI-H460 lung),growth (HOP-92 NSCLC),growth (NCI-H522 lung),growth (A549/ATCC NSCLC),growth (786-0 renal),growth (COLO 205 colon)
CN(C)c1ccc(-c2cc(-c3ccc(Nc4nc(Nc5ccc(Cl)cc5)nc(Nc5ccc(Cl)cc5)n4)cc3)nc(N)c2C#N)cc1,87.8%,107%,115%,73%,86.3%,46.3%,87.6%,72.3%,72.4%,69.8%
N=C(N)SCc1cccc2c(CSC(=N)N)cccc12,99.2%,87.9%,90.7%,95.1%,103%,83.8%,104%,96.6%,99.3%,108%
O=C(N/N=C/c1ccc([N+](=O)[O-])cc1)c1ccc2nc(-c3ccc(Cl)cc3)[nH]c2c1,16.2%,54.8%,70.1%,44.8%,5.44% (active),59.7%,33%,34.5%,49%,2.28% (active)
CC(C)c1ccc(NC(=O)Nc2ccc(NC(=O)c3ccccc3N)cc2)cc1,59.5%,74.3%,55%,22.6%,22.7%,74.2%,26.8%,50%,8.19% (active),61.8%
CC1(C)CC2=C3C=C[C@@H]4[C@@]5(C)CC[C@H](O)C(C)(C)[C@@H]5CC[C@@]4(C)[C@]3(C)CC[C@@]2(C(=O)O)CC1=O,41.2%,32.3%,55.1%,50.9%,63.2%,-5.32% (active),51.2%,39.2%,21.1%,67%
O=C(CCl)Nc1ccc2c(Nc3cc(O)ccc3Cl)ncnc2c1,-74% (active),-35% (active),5.63% (active),-63.5% (active),-54.8% (active),-85% (active),-65.8% (active),-56.9% (active),-89.8% (active),-51.9% (active)
CCOC(=O)c1c2c(n3ccccc13)C(=O)c1ncccc1C2=O,4.7% (active),9.64% (active),11.4%,-11.7% (active),1.12% (active),28.4%,-22.2% (active),8.27% (active),2.37% (active),20.7%
CCN1C(=O)N(CC)C2C1NN=c1s/c(=C\c3ccccc3Br)c(=O)n12 (stereo not given),27.1%,56.7%,37.5%,40%,3.66% (active),19.5%,0.628% (active),12.3%,17.4%,3.13% (active)
Cc1ccc(-c2csc(NC(=O)N3CCN(c4cc5c(cc4F)c(=O)c(C(=O)O)cn5C4CC4)CC3)n2)cc1,4.84% (active),14.5%,9.12% (active),12.6%,19.6%,-12.6% (active),-5.07% (active),11.1%,28.9%,11.9%
Cc1cscc(C)c1=S,77.2%,103%,87%,99.6%,48.7%,108%,50.8%,88.1%,103%,96.2%
N=C(N)c1ccc(-c2ccc(-c3ccc(Cl)cc3)o2)o1,29%,82.7%,26.2%,52.4%,-72.3% (active),39.5%,-2.55% (active),-64.6% (active),1.68% (active),-78.6% (active)
Fc1ccc(COc2ccc(Nc3ncnc4sc5c(c34)CCCC5)cc2)cc1,99.4%,102%,86.9%,97.2%,97.3%,88.9%,73%,88.4%,94.6%,103%
CC1(C)CC[C@]2(C(=O)O)CC[C@]3(C)C(=CC[C@@H]4[C@@]5(C)C[C@@H](Cc6cn([C@@H]7O[C@H](CO)[C@@H](O)[C@H](O)[C@H]7O)nn6)[C@H](O)C(C)(C)[C@@H]5CC[C@]43C)[C@@H]2C1,104%,98.3%,97.4%,89.2%,106%,102%,106%,85%,95.8%,113%
CN1CCN(Cc2ccc(NC(=O)c3cncc(C#Cc4cnn5ccccc45)c3)cc2C(F)(F)F)CC1,-43.9% (active),-11.6% (active),-2.81% (active),-15.4% (active),-22.5% (active),-7.15% (active),-14.7% (active),4.64% (active),4.29% (active),-33.6% (active)
O=C(O)c1cccc(N/C=C/C(=O)c2cc3cc(Br)ccc3oc2=O)c1,98.1%,94.6%,100%,93.7%,97%,103%,91.8%,92.4%,99.4%,110%
N#Cc1nc(-c2ccc(F)cc2)oc1S(=O)(=O)N1CCN(c2ccc(F)cc2)CC1,72.8%,91.7%,100%,109%,102%,123%,43.5%,104%,100%,86.7%
O=C(/C=C/C12c3ccccc3C(c3ccccc31)C1C(=O)NC(=O)C12)c1ccccn1 (stereo not given),-8.66% (active),48.5%,-4.26% (active),-22.7% (active),-18.5% (active),-12.4% (active),7.45% (active),6.07% (active),1.59% (active),-50.5% (active)
CC(=O)N/C(=C1/OC(C(O)C(O)C(O)CO)CN1C)[P+](c1ccccc1)(c1ccccc1)c1ccccc1 (stereo not given),106%,97.6%,95.1%,91.4%,108%,101%,93.5%,102%,102%,107%
CNC(=O)c1cc(Oc2ccc3nc(NC(=O)Nc4ccc(Cl)c(Cl)c4)sc3c2)ccn1,28.9%,23.1%,63.7%,14.7%,30.8%,64.4%,48.4%,10.9%,40.5%,80.8%
N/C(=N\c1nc2ccccc2s1)NC(=NC1CCCCC1)NC1CCCCC1,30.6%,77.1%,40.4%,67.7%,-44.4% (active),-1.22% (active),14%,45.9%,25.1%,-44.9% (active)
C=C1C(=O)O[C@H]2[C@H]1CC/C(COC(=O)c1cc3cc(F)ccc3[nH]1)=C\CC[C@@]1(C)O[C@@H]21,-66.4% (active),-41.3% (active),-35.7% (active),-50.8% (active),-59.2% (active),-84.9% (active),-68.9% (active),-61.9% (active),-89.6% (active),-68.7% (active)
c1ccc2cc(Cn3c[n+](Cc4ccc5ccccc5c4)c4ccccc43)ccc2c1,-0.737% (active),19.6%,34.6%,3.98% (active),-34.2% (active),-27.7% (active),-28.8% (active),30.9%,-68.2% (active),-80.7% (active)
COc1ccc(NC(=O)c2ccc(C(=O)Nc3ccc(OC)cc3OC)cc2)c(OC)c1,75.3%,71.5%,91.3%,33.6%,95.9%,-19.3% (active),76.4%,85%,51.2%,115%
CCCCn1sc(=O)n(Cc2ccc(CNC(=O)OCc3ccc4c(Cl)cc(Cl)c(O)c4n3)cc2)c1=O,75.3%,73.2%,61.5%,40.4%,26.5%,74.5%,69.9%,48.7%,67.9%,98.1%
C=CC(C)(O)CC/C=C(\CO)C(=O)OC1C(C)OC(O[C@](C)(C=C)CC/C=C(\CO)C(=O)O[C@H]2C[C@@]3(C(=O)OC4OC(CO)C(O)C(O)C4OC4OC(C)C(OC5OC(CO)C(O)C5O)C(OC5OC(CO)C(O)C(O)C5O)C4O)C(CC2(C)C)C2=CCC4[C@@]5(C)CC[C@H](OC6OC(COC7OC(C)C(O)C(O)C7OC7OCC(O)C(O)C7O)C(O)C(O)C6NC(C)=O)C(C)(C)C5CC[C@@]4(C)[C@]2(C)C[C@H]3O)C(O)C1O (stereo not given in full),11.9%,2.06% (active),-78.4% (active),-66.9% (active),57.8%,-46.2% (active),-58.8% (active),-37.5% (active),-77.5% (active),-69.3% (active)
COC(c1ccc2ccccc2c1)C(C)C(F)F (stereo not given),95.7%,100%,99.6%,86.7%,111%,107%,86.9%,96.8%,90.5%,112%
